# Experimental data taken from PubChem BioAssay (NCATS).
# Results filed as inconclusive are left out. Entries that show only a call come without a potency. Calls of active or inactive are those of the source. Calls follow the shape of the dose curve; as a rule, active = well fitted inhibition curve with a large enough effect; inconclusive = small, poorly fitted or top-dose-only effect; inactive = no such curve, though single readings can be large or run the other way.
# Assay: NS1 protein of Zika virus - qHTS assay to identify small molecule inhibitors in human HEK 293 cells (AID 1347053); also: nearly all actives have a fitted effect of over 55% in size
# Conditions: HEK293 ZIKV MR766 infection, NS1 TR-FRET, 24 h; series mostly up to 46.1 µM
# Outline: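 TR-FRET signal from two anti-ZIKV NS1 antibodies quantified NS1 in HEK 293 cells 24 h after MR766 infection at MOI = 0.5; compounds were added 1 h before virus. Uninfected cells and infected cells defined the NS1 normalization range.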
# Potency is read from the fitted curve at half-maximal effect.
row,SMILES,Potency
1,CC1COC2(c3ccccc3Cl)c3cc(Cl)ccc3NC(=O)CN12 (stereo not given),inactive
2,CC(C(O)c1ccccc1)N(C)C/C=C/c1ccccc1 (stereo not given),inactive
3,CCC(=O)C(CCN(C)C)(c1ccccc1)c1ccccc1,inactive
4,CC#C[C@]1(O)CC[C@H]2[C@@H]3C[C@H](C)C4=CC(=O)CC[C@]4(C)[C@H]3CC[C@@]21C,inactive
5,O=C1CN2CCOC2(c2ccccc2Cl)c2cc(Cl)ccc2N1 (stereo not given),inactive
6,CN1C2CCC(C)(C)C1CC(OC(=O)C(O)(c1cccs1)c1cccs1)C2 (stereo not given),inactive
7,Clc1ccc(CO/N=C(\Cn2ccnc2)c2ccc(Cl)cc2Cl)c(Cl)c1,inactive
8,CCN(CC)Cc1nccn1-c1ccc([N+](=O)[O-])cc1C(=O)c1ccccc1Cl,inactive
9,ClCCCN1CCN(c2cccc(Cl)c2)CC1,inactive
10,O=C(CBr)Nc1ccc(Cl)cc1C(=O)c1ccccc1F,inactive
11,COc1cc(C[C@@H](C)N)c(OC)cc1C,inactive
12,CCOC(=O)C1(c2ccccc2)CCN(CCc2ccc(N)cc2)CC1,inactive
13,CN1[C@@H]2CC[C@H]1CC(OC(=O)c1cc(Cl)cc(Cl)c1)C2 (stereo not given in full),inactive
14,CCc1ccc(C2CCNCC2)cc1,inactive
15,O=C(N[C@@H]1N=C(c2ccccc2F)c2cccc3c2N(CC3)C1=O)c1cc2ccccc2[nH]1,inactive
16,C[C@H](CN1CCOCC1)C(C(=O)N1CCCC1)(c1ccccc1)c1ccccc1,inactive
17,Clc1ccc(CSC(Cn2ccnc2)c2ccc(Cl)cc2Cl)cc1 (stereo not given),inactive
18,O=c1[nH]c2cc(Cl)ccc2n1C1CCNCC1,inactive
19,CCCC(C)C1(CC)C(=O)N=C(S)NC1=O (stereo not given),inactive
20,CCCN(CCC)CCc1c[nH]c2ccccc12,inactive

row,SMILES,Potency
1,CCOC(C(=O)OCCN(C)C)(c1ccccc1)c1ccccc1,inactive
2,COP(=S)(OC)Oc1ccc(Sc2ccc(OP(=S)(OC)OC)cc2)cc1,inactive
3,Clc1ccc(C(OCCN2CCCCC2)c2ccccc2)cc1 (stereo not given),inactive
4,O=C(CCCCl)c1ccc(F)cc1,inactive
5,COc1cc(CC#N)cc(OC)c1OC,inactive
6,CN1C(=O)CN=C(c2ccccc2)c2cc(Cl)ccc21,inactive
7,ClCc1cccc(Cl)c1,inactive
8,O=C(CCCN1CCC(n2c(=O)[nH]c3ccccc32)CC1)c1ccc(F)cc1,inactive
9,CN1C(=O)[C@@H](NC(=O)c2cc3ccccc3[nH]2)N=C(c2ccccc2)c2ccccc21,inactive
10,C1CN2CCC1CC2,inactive
11,CC(=O)OC1(c2ccccc2)CCN(CCc2ccccc2)CC1,inactive
12,CC(C)=CCN1CC[C@@]2(C)c3cc(O)ccc3C[C@@H]1[C@@H]2C,inactive
13,c1ccc2c(c1)Sc1ccccc1N2CC1CN2CCC1CC2 (stereo not given),3.16 µM (active)
14,CCN(CC)CCOC(=O)C(C)(c1ccccc1)c1ccccc1,inactive
15,C[C@]12C=CC(=O)C=C1CC[C@@H]1[C@@H]2CC[C@@]2(C)[C@H]1CC[C@]2(C)O,inactive
16,CN1C(=O)CN=C(c2ccccc2)c2cc([N+](=O)[O-])ccc21,inactive
17,CN1CCC(N(Cc2ccccc2)c2ccccc2)CC1,inactive
18,CC1Sc2c(C(=O)O)c(=O)c3cc(F)c(N4CCNCC4)cc3n21 (stereo not given),inactive
19,CCO[C@H]1O[C@@H]2OC3(C)CC[C@H]4[C@H](C)CC[C@@H]([C@H]1C)[C@@]24OO3,inactive
20,Sc1ccccc1Cl,inactive
